According to ChEMBL document CHEMBL4296182, “CO-ADD screening of NIH NCI Diversity Set V”:
For part of these data: Potency and affinity values are given separately.

Legend:
Staphylococcus aureus = test: Antibacterial activity against Staphylococcus aureus MRSA ATCC 43300 (CO-ADD:GP_020); MIC in CAMBH media using NBS plates, by Resazurin F(560/590); format: functional; conditions: Concentration 20 uM, ASSAY_TEST Inhibition of Bacterial Growth, detection method Resazurin, Fluorescence (ex560/em590), MEDIA CAMHB, plate type 384well, CORNING #3640, time 18 hr
Acinetobacter baumannii = test: Antibacterial activity against Acinetobacter baumannii ATCC 19606 (CO-ADD:GN_034); MIC in CAMBH media using NBS plates, by Resazurin F(560/590); format: functional; conditions: Concentration 20 uM, ASSAY_TEST Inhibition of Bacterial Growth, detection method Resazurin, Fluorescence (ex560/em590), MEDIA CAMHB, plate type 384well, CORNING #3640, time 18 hr
Escherichia coli = test: Antibacterial activity against Escherichia coli ATCC 25922 (CO-ADD:GN_001); MIC in CAMBH media using NBS plates, by Resazurin F(560/590); format: functional; conditions: Concentration 20 uM, ASSAY_TEST Inhibition of Bacterial Growth, detection method Resazurin, Fluorescence (ex560/em590), MEDIA CAMHB, plate type 384well, CORNING #3640, time 18 hr
Klebsiella pneumoniae = conditions: Concentration 20 uM; ASSAY_TEST Inhibition of Bacterial Growth; detection method Absorption (OD600); MEDIA CAMHB; plate type 384well; NBS; CORNING #3640; time 18 hr
Candida albicans = conditions: 20 µM
Cryptococcus neoformans = conditions: Concentration 20 uM; ASSAY_TEST Inhibition of Fungal Growth; detection method Resazurin; Absorption (OD600-OD570); plate type 384well; NBS; CORNING #3640

SMILES | Inhibition (Staphylococcus aureus) | Inhibition (Acinetobacter baumannii) | Inhibition (Escherichia coli) | Inhibition (Klebsiella pneumoniae) | Inhibition (Candida albicans) | Inhibition (Cryptococcus neoformans)
CN(C)Cc1cc(C(F)(F)F)ccc1C(O)(c1ccccc1)c1ccccc1 | 9.65% | 13.38% | 9.52% | 10.99% | -1.43% | -9.44%
O=C1/C(=N\c2cccc(Cl)c2)CC(c2ccc(Cl)cc2)N1c1cccc(Cl)c1 (stereo not given) | 20.38% | -11.7% | 10.42% | 18.13% | -2.19% | -8.61%
CSc1nc(O)cc(Cl)n1 | -1.6% | -4.84% | 7.44% | 11.43% | 2.04% | -0.01%
Cc1cc(NC(=O)Nc2cc(Cl)ccc2C)no1 | -16.99% | 4.24% | -3.34% | 4.74% | 19.4% | -2.52%
O=c1[nH]c(=S)c2nc(S)n(-c3ccccc3)c2[nH]1 | 13.04% | 12.41% | 5.84% | 9.43% | 0.52% | -6.47%
O=C(O)CCC(=O)OCCN(Cc1ccc(Oc2ccc([N+](=O)[O-])cc2)cc1)C(=O)C(Cl)Cl | -5.95% | 0.5% | -4.03% | 4.09% | 4.52% | -1.27%
CCCN=C(S)Nc1ccccc1 | -20.14% | -0.42% | -3.75% | 7.36% | 4.15% | 1.71%
COc1ccc(C(=S)N2CCN(c3ccccc3C)CC2)cc1 | 6.05% | -20.13% | 15.7% | 10.93% | 24.1% | -16.11%
O=C(Nc1nnc(C(F)(F)F)s1)c1c(F)cccc1F | 18.6% | 12.37% | 3.33% | 14.22% | 14.6% | 22.23%
N=C(N)NS(=O)(=O)c1ccc(/N=C2/C(=O)Nc3ccccc32)cc1 | 10.79% | 2.06% | 11.61% | 5.69% | -0.17% | -10.75%
CCNc1nc(Cl)nc(-c2cn(-c3ccccc3)c3ccccc23)n1 | 17.23% | 12.81% | 4.37% | 13.6% | 0.17% | -5.12%
O=[N+]([O-])c1cc2cccnc2c2ncccc12 | -17.5% | -9.82% | 9.62% | 9.1% | 0.77% | -9.49%
Cc1ccn(C)c(=N)c1 | 5.26% | -6.78% | 8.42% | 11.41% | 2.59% | -0.88%
O=C(CCl)NC1(C(=O)O)CCCC1 | -0.81% | 16.39% | -6.53% | 9.23% | 6.58% | -2.6%
O=C1OCC/C1=C\c1ccc(O)cc1 | -0.41% | -7.68% | 4.86% | 11.2% | 3.18% | 0.19%
Cc1nc2[nH]c(=O)n(O)c(=O)c2s1 | 4.12% | -18.15% | 5.04% | 12.49% | 3.41% | -6.64%
C(=N\n1cnnc1)/c1ccc2c(c1)CCC2 | 10.16% | -8.61% | 2.79% | 9.91% | 12.8% | -5.02%
CC(C)(C)C1=NN=C2c3ccccc3C(=O)C21 (stereo not given) | -4.27% | 3.03% | -6.26% | 1.25% | 5.03% | -9.6%
CC(=O)NS(=O)(=O)c1ccc2sc(C)nc2c1 | 3.75% | -11.67% | 8.35% | 5.23% | 3.43% | -4.98%
Cc1c([N+](=O)[O-])oc2c1C(=O)NCCC2 | 15.45% | 5.11% | 5.84% | 9.17% | 2.94% | -11.37%
Cc1cccc(NC2=C(C#N)C(=O)NC3(CCCC3)S2)c1 | -0.83% | -3% | -9.49% | 8.76% | 11% | 1.34%
NS(=O)(=O)c1cc2c(cc1Cl)NC(CC1CCCC1)NS2(=O)=O (stereo not given) [CYCLOPENTHIAZIDE] | 1.39% | 8.9% | -12.38% | 7.07% | 3.92% | 5.84%
CC1(C)CC[C@]2(C(=O)n3ccnc3)CC[C@]3(C)[C@H](C(=O)C=C4[C@@]5(C)C=C(C#N)C(=O)C(C)(C)[C@@H]5CC[C@]43C)[C@@H]2C1 | -14.27% | -18.52% | 7.42% | 10.75% | 4.81% | -0.45%
O=C1/C(=C/c2ccc([N+](=O)[O-])cc2)CCc2ccccc21 | 6.03% | -4.9% | 11.7% | 8.24% | 3.4% | -8.15%
CCn1c2ccccc2c2c3ncc4cccn4c3ccc21 | -13.6% | -8.64% | 1.37% | 9.08% | 32.4% | -7.68%
